Here are results for seven molecules from PubChem BioAssay (Tox21).

The nature of test [1]: qHTS assay to identify small molecule antagonists of the progesterone receptor (PR) signaling pathway - cell viability counter screen (AID 1346798). Further: series mostly up to about 92 µM; nearly all actives have a fitted effect of over 50% in size. The method, boiled down:
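In the same plates used for the beta-lactamase readout, cell viability of compound- and R5020-treated PR-UAS-bla HEK293T cells (16 hr, 37C) was assessed by CellTiter-Glo luminescence.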
For orientation: In qHTS, concentration-response curves come from the screen itself.

The nature of test [2]: qHTS assay to identify small molecule agonists of the progesterone receptor (PR) signaling pathway - cell viability counter screen (AID 1346799; calls by dose curve; further: nearly all actives have a fitted effect of over 45% in size). The method, boiled down:
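Multiplexed viability read: CellTiter-Glo luminescence, 30 min RT, following LiveBLAzer FRET measurement on PR-UAS-bla HEK293T cells exposed to compounds 16 hr.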

The nature of test [3]: qHTS assay to identify small molecule antagonists of the TGF-beta/Smad signaling pathway - cell viability counter screen (AID 1346824). Further: nearly all actives have a fitted effect of over 50% in size. The method in brief:
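Cytotoxicity counter-screen run in the same wells as the beta-lactamase Smad reporter read: CellTiter-Glo luminescence after 30 min at room temperature. HEK 293T SBE-bla cells had 5 hr compound exposure at 37 C with TGF-beta1 (0.25 ng/mL stock).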

Test [4] in a line: qHTS assay to identify small molecule agonists of the TGF-beta/Smad signaling pathway - cell viability counter screen (AID 1346829). Further: top concentration of the series differs between compounds; nearly all actives have a fitted effect of over 45% in size. The method, boiled down: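 Tox21 qHTS format: SBE-bla HEK 293T cells treated with DMSO-dissolved compounds for 5 hr; CellTiter-Glo luminescence after 30 min at room temperature.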
A short description of test [5]: qHTS assay to identify small molecule agonists of the TGF-beta/Smad signaling pathway (AID 1346859; active means well fitted activation curve with a large enough effect in the signal ratio in the repeat runs, not every such curve was filed as active; the % refers to the signal ratio; further: series mostly up to about 77 µM). The method, boiled down:
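Screening used HEK 293T SBE-bla cells at 4,000/well. Test agents: 5 hr, 37 C. Detection: FRET substrate, 2 hr RT, then excitation 405 nm with emissions at 460 and 530 nm.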

Test [6] has as its target Thyrotropin-releasing hormone receptor (Homo sapiens) (UniProt P34981). The test is described as follows: qHTS assay to identify small molecule agonists of the thyrotropin-releasing hormone receptor (TRHR) signaling pathway (AID 1346891; calls by dose curve; further: series mostly up to about 58 µM). The method in brief:
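Readout was intracellular calcium fluorescence in TRHR-Hek293 cells. Cells were incubated 18 h, dye-loaded 2 h at 37 °C, and treated with compound in agonist mode.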

Test [7] in a line: Human pregnane X receptor (PXR) small molecule agonists, qHTS cell viability counter screen (AID 1346977). Further: nearly all actives have a fitted effect of over 50% in size. Further: potency means the concentration at half of the fitted maximal effect. The method, boiled down: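 In each well, the PXR reporter HepG2 line was checked for viability: CellTiter-Fluor reagent added 23hr post-dosing, fluorescence read after 1hr incubation at 37C.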
A short description of test [8]: Caspase-3/7 induction in HepG2 cells by small molecules, qHTS assay (AID 1346978). Further: nearly all actives have a fitted effect of over 15% in size. Further: potency means the concentration at half of the fitted maximal effect. The method, boiled down:
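Caspase-3/7 induction was measured by Caspase-Glo 3/7 luminescence (30 min, room temperature) after a 17 hr compound exposure of wild-type HepG2 cells seeded at 2,000 per well and pre-incubated 5 hr.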

Test [9] can be described thus: Caspase-3/7 induction in CHO-K1 cells by small molecules, qHTS cell viability counter screen (AID 1346979). Further: nearly all actives have a fitted effect of over 35% in size. Further: potency means the concentration at half of the fitted maximal effect. The method in brief: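 Following a 5hr settling period, CHO-K1 cells at 1,500 per well received DMSO-dissolved compounds. Cell viability was quantified 16hr later by CellTiter-Fluor fluorescence, measured after 1hr with reagent at 37C.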
Test [10] is described as follows: Caspase-3/7 induction in CHO-K1 cells by small molecules, qHTS assay (AID 1346980). Further: nearly all actives have a fitted effect of over 15% in size. The method in brief: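 Luminescent Caspase-Glo 3/7 read (30min, room temperature) quantified apoptosis induction. Cells were wild-type CHO-K1, treated with compound for 17hr at 37 C and 5% CO2.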
Test [11] can be described thus: Caspase-3/7 induction in HepG2 cells by small molecules, qHTS cell viability counter screen (AID 1346981). Further: series mostly up to about 92 µM; nearly all actives have a fitted effect of over 30% in size. The method in brief: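 In this quantitative HTS counter screen, compounds delivered in DMSO were left on unmodified HepG2 cells for 16 hr at 37 C. Viability was then determined fluorometrically with CellTiter-Fluor, in parallel with caspase-3/7 induction in the same wells.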

For test [12], the target named is Nuclear receptor subfamily 1 group I member 2 (Homo sapiens) (UniProt O75469). Briefly: Human pregnane X receptor (PXR) small molecule agonists, qHTS assay (AID 1346982). Further: nearly all actives have a fitted effect of over 35% in size. Further: potency means the concentration at half of the fitted maximal effect. The method in brief: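 Reporter HepG2 cells expressing PXR-Luc are cultured in charcoal-stripped FBS (5%), treated with compounds for 24 hr at 37 C, and assayed by ONE-Glo luminescence after 30 min at room temperature.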

The target of test [13] is Cytochrome P450 2D6 (Homo sapiens) (UniProt P10635). Briefly: Cytochrome P450 Family 2 Subfamily D Member 6 (CYP2D6) small molecule antagonists: luciferase reporter qHTS assay (AID 1671196). Further: nearly all actives have a fitted effect of over 50% in size. Further: potency means the concentration at half of the fitted maximal effect. The method, boiled down: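 Test chemicals meet CYP2D6 plus proluciferin substrate (10 min, RT); NADPH regenerating solution then drives turnover for 1 h. Detection reagent halts the reaction; luminescence measured after 20 min.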
In general terms: Reporter assays use an easily measured gene product as a stand-in for the process of interest.

Test [14] has as its target Cytochrome P450 2C19 (Homo sapiens) (UniProt P33261). The test is described as follows: Cytochrome P450 Family 2 Subfamily C Member 19 (CYP2C19) small molecule antagonists: luciferase reporter qHTS assay (AID 1671197). Further: nearly all actives have a fitted effect of over 65% in size. Further: potency means the concentration at half of the fitted maximal effect. The method, boiled down:
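Relative luminescence units recorded 20 min after the detection reagent stopped a 1 h, 37C CYP2C19 reaction on proluciferin substrate, which was started by NADPH regeneration following 10 min room-temperature compound preincubation; ketoconazole positive control.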

The target of test [15] is Cytochrome P450 2C9 (Homo sapiens) (UniProt P11712). The test is described as follows: Cytochrome P450 Family 2 Subfamily C Member 9 (CYP2C9) small molecule antagonists: luciferase reporter qHTS assay (AID 1671198). Further: nearly all actives have a fitted effect of over 50% in size. Further: potency means the concentration at half of the fitted maximal effect. The method in brief: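 Enzyme-substrate mix preincubated with compound 10 min at room temperature; reaction started with NADPH regeneration solution, 1 h 37C. Luminescent luciferin product read after 20 min detection reagent.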

Test [16] addresses Cytochrome P450 1A2 (Homo sapiens) (UniProt P05177). Briefly: Cytochrome P450 Family 1 Subfamily A Member 2 (CYP1A2) small molecule antagonists: luciferase reporter qHTS assay (AID 1671199). Further: nearly all actives have a fitted effect of over 50% in size. Further: potency means the concentration at half of the fitted maximal effect. The method in brief: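 Steps: enzyme-substrate mix dispensed; test compounds and furafylline control pinned in; 10 min room temperature; NADPH regeneration solution added, 1 h; reaction stopped with luciferin detection reagent; luminescence read after 20 min.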

“And” between values parts separate entries of the source, which are not always exact repeats. Equal entries are not always repeated. Records with an inconclusive call do not appear. Some compounds were tested as several samples or in several runs, with calls that do not always agree. The source made the active and inactive calls. Unless noted, the call rests on the fitted dose curve; in most records, active means well fitted curve in the direction sought with a large enough effect in the repeat runs; inconclusive means weak or mixed curves; inactive means no such curve, though single readings can be large; an effect the other way counts as inactive or inconclusive.

Chain of Thyrotropin-releasing hormone receptor (Homo sapiens) (P34981 whole entry, looked up): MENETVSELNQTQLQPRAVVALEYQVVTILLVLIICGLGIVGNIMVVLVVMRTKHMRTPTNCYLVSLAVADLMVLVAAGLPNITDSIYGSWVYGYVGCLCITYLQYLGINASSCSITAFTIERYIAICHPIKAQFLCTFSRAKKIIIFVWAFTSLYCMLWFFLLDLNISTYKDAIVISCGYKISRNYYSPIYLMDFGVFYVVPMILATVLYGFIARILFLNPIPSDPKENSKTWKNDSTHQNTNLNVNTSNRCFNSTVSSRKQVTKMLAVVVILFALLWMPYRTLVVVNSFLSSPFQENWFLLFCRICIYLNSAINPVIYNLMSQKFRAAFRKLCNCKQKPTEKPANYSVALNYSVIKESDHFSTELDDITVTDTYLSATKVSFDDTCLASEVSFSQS
Chain of Cytochrome P450 2C9 (Homo sapiens) (P11712 whole entry, looked up): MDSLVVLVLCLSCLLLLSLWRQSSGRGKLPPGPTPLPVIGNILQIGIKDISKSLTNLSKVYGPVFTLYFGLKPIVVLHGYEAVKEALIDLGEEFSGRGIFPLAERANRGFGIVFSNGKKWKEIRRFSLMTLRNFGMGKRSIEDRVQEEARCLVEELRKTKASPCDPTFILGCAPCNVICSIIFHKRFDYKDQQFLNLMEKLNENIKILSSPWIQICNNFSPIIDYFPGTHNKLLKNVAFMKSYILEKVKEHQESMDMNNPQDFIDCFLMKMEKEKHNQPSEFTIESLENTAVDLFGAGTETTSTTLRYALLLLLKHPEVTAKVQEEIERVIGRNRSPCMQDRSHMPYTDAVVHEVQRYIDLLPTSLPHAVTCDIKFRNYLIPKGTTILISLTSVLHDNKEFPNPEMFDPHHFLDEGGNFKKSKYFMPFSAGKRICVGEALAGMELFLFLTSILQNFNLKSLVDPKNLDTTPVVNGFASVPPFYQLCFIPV
Chain of Cytochrome P450 2C19 (Homo sapiens) (P33261 whole entry, looked up): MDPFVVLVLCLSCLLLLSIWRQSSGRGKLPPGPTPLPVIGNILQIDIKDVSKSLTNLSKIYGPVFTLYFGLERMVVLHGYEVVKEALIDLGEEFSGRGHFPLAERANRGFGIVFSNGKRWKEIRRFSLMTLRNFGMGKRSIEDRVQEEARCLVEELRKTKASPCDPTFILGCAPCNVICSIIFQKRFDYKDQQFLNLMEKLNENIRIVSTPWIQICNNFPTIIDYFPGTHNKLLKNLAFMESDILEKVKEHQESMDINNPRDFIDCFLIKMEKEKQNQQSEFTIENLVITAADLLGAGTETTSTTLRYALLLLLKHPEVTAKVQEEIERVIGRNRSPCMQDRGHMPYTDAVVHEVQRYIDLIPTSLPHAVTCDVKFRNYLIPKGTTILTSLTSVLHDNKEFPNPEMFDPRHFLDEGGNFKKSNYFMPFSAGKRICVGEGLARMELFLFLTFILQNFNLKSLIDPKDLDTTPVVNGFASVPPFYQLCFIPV
Chain of Cytochrome P450 2D6 (Homo sapiens) (P10635 whole entry, looked up): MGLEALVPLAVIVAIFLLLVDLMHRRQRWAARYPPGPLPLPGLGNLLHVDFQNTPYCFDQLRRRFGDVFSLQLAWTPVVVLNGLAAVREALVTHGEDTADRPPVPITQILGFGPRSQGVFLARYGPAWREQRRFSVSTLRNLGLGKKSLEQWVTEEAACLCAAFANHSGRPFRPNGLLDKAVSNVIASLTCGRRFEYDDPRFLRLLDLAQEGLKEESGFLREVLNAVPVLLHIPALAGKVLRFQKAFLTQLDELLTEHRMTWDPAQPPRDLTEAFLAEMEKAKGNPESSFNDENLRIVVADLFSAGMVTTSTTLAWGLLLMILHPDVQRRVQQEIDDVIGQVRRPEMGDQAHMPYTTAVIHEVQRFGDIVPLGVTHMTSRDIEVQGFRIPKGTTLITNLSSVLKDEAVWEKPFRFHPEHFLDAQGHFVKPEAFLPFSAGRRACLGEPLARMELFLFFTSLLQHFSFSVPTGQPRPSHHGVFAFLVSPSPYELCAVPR
Chain of Nuclear receptor subfamily 1 group I member 2 (Homo sapiens) (O75469 whole entry, looked up): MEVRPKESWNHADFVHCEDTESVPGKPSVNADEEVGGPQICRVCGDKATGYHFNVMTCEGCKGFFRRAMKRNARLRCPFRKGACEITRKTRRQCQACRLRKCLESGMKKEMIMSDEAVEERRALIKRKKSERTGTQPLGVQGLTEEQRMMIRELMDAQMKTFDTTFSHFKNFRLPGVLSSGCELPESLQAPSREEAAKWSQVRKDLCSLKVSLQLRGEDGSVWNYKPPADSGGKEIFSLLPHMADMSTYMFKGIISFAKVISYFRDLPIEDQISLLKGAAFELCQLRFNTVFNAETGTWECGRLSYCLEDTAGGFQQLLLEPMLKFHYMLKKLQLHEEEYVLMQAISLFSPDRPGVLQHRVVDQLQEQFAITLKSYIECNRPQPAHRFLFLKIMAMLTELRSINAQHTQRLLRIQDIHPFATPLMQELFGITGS
Chain of Cytochrome P450 1A2 (Homo sapiens) (P05177 whole entry, looked up): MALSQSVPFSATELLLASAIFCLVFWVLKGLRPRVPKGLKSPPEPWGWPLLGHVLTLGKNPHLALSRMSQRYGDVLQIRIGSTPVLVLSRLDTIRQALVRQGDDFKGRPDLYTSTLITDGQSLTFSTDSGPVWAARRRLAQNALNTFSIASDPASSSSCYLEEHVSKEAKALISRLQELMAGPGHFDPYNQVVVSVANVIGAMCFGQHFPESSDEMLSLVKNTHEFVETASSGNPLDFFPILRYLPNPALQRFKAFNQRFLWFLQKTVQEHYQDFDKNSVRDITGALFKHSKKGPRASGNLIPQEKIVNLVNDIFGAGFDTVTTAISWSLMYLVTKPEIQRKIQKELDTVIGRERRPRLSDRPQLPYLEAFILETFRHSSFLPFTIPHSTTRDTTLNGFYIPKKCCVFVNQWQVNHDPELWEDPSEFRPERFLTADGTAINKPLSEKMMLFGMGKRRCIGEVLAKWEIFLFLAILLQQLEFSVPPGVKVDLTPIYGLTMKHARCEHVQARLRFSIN

For `CCCCCCCCCCCCCCO`, the Potency entry in [1], in test [2], in test [3], in test [4], in test [7] and in [8] was “inactive” each time. Besides, the Potency result in [9], in [11], in test [12], in test [13], in test [14] and in test [15] was “inactive” each time. Besides, the call in test [5], in test [6] and in [10] was inactive. For the same molecule, the Potency in [16] was 22.4 µM (active).

Regarding `C/C=C1/CC2C=CC1C2` (stereo not given), the Potency result in [1], in [2], in test [3], in test [4], in [7] and in [8] was “inactive” each time. In addition, the Potency result in test [9], in test [11], in test [13], in test [14] and in test [16] was “inactive” each time. Besides, the molecule was classed as inactive in test [5], in test [6] and in [10]. Moreover, the Potency result was “inactive and 54.5 µM (active)” in [12]; “inactive and 39.9 µM (active)” in test [15].

For `CCCCCCCC(=O)OC`, the Potency entry in [1], in [2], in [3], in test [4], in test [7] and in test [8] was “inactive” in each case. For the same molecule, the Potency entry in test [9], in test [11], in test [12], in test [13], in test [14] and in [15] was “inactive” throughout. In test [16], the Potency entry is “inactive”. Besides, the call in [5], in test [6] and in [10] was inactive.

Take `CC(=O)c1ccccc1`: the Potency entry in test [1], in test [2], in [3], in test [4], in test [7] and in test [8] was “inactive” in each case. Moreover, the Potency entry in [9], in [11], in [12], in test [13] and in test [15] was “inactive” in each case. Also, the call in test [5], in [6] and in test [10] was inactive. The Potency was 41.4 µM (active) and inactive in [14]; 32.9 µM (active) in [16].

Consider `O=S1(=O)CC=CC1`, for which the Potency result in [1], in test [2], in test [3], in [4], in [11] and in test [13] was “inactive” in each case. The Potency result in test [14], in test [15] and in test [16] was “inactive” each time. The outcome in [5], in [6] and in test [10] was inactive. In addition, the Potency in test [7] is 39.8 µM (active) and inactive; in test [8], 59 µM (active) and inactive; in [9], 29.6 µM (active) and inactive; in [12] it was 52.6 µM (active) and inactive.

As for `CCCCCCCCCC`, the Potency entry in test [1], in test [2], in test [3], in test [4], in test [7] and in [8] was “inactive” in each case. The Potency entry in test [9], in [11], in test [12], in test [13] and in test [16] was “inactive” throughout. Further, the molecule was called inactive in test [5] and in test [10]. Also, the Potency result in [14] was “inactive and 71 µM (active)”; in test [15], “inactive and 79.6 µM (active)”.

As for `O=C(O)c1cc(C(=O)O)cc(S(=O)(=O)O)c1`, the Potency entry in test [1], in test [2], in test [3], in [4], in test [7] and in [8] was “inactive” each time. Besides, the Potency entry in test [9], in test [11], in test [12], in test [14] and in [15] was “inactive” throughout. Also, the outcome in test [5] and in test [10] was inactive. For the same molecule, the Potency in [13] was 36 µM (active); in test [16], “inactive and 39.9 µM (active)”.
